KB-V1 cytotox: qHTS assay for MDR1-selective chemotherapeutics: Primary screen using the drug-selected MDR subline cells KB-V1. KB-V1 MDR cells viability, CellTiter-Glo, 72 h. Potency, µM (series often up to 46.1 µM), hits mostly cytotoxic. 3.4% of 400,000 active. AID 1347076, 2019; note: nearly all actives have a fitted effect of over 60% in size
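Potencies derive from concentration-effect curves fitted to normalized luminescence (CellTiter-Glo) of KB-V1 cells treated for 72 h at 37 degrees C in phenol-red-free DMEM containing 10% FBS.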
KB-3-1 cytotox: qHTS assay for MDR1-selective chemotherapeutics: Primary screen using the parental adenocarcinoma cell KB-3-1; KB-3-1 viability, CellTiter-Glo ATP luminescence, 72 h; Potency, µM (titrated, usually from 46.1 µM), actives largely listed as cytotoxic; 1.4% of 400,000 active; AID 1347075, 2019; note: nearly all actives have a fitted effect of over 60% in size
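Parental KB-3-1 viability, qHTS format: 72 h compound exposure, 37 °C; CellTiter-Glo; media-only wells and DMSO plates as controls; concentration-effect fits on corrected data.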
HT1080NT lethal: qHTS for induction of synthetic lethality in tumor cells producing 2HG: qHTS for the HT-1080-NT fibrosarcoma cell line | 1.6% of 360,000 active | Potency, µM (titrated, usually from 46.1 µM), most hits filed as cytotoxic | AID 686970, 2013 | HT-1080-NT fibrosarcoma viability, CellTiter-Glo ATP luminescence, 48 h;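 note: NT is the 2HG producing partner of a matched IDH1 knockdown line; nearly all actives have a fitted effect of over 55% in size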
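Viability of the 2HG-overproducing fibrosarcoma line after 48 hours of compound exposure at 37 degrees C was determined by luminescence with CellTiter-Glo, and concentration-effect curves were then fitted and categorized.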
SW480 rerep: A quantitative high throughput screen for small molecules that induce DNA re-replication in SW480 colon adenocarcinoma cells. AID 624297, 2012. SW480 DNA re-replication, Hoechst DNA content imaging, 48 h. 1.8% of 340,000 active. Potency, µM (top dose mostly 46.1 µM), usual class: activators; note: nearly all actives have a fitted effect of over 55% in size
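Image-based DNA-content assay: after two days of treatment, nuclei were labelled with the DNA dye Hoechst and imaged, and hits were compounds raising the count of nuclei showing high fluorescence intensity.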
HT1080 IDH1KD tx: qHTS for induction of synthetic lethality in tumor cells producing 2HG: qHTS for the HT-1080-IDH1KD cell line; HT-1080 IDH1 knockdown viability, ATP luminescence, 48 h; Potency, µM (titrated, usually from 46.1 µM), usual class: cytotoxic; 2% of 360,000 active
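CellTiter-Glo luminescence after 48 h compound exposure at 37 degrees C of IDH1-knockdown HT-1080 cells in 5% FBS RPMI. %Activity scaled between DMSO wells and cell-free media wells, with curves fitted and assigned curve classes.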
MCF10A rerep: A quantitative high throughput screen for small molecules that induce DNA re-replication in MCF 10a normal breast cells; MCF 10A DNA re-replication, Hoechst nuclear intensity, 48 h; Potency, µM (series often up to 46.1 µM), actives largely listed as activators; 2.9% of 350,000 active; note: nearly all actives have a fitted effect of over 50% in size
A number is an active result; n = inactive; u = inconclusive; x = no result shown; ! = not active in a repeat; [ ] = dose if it differs, or a comment. In the library only some 8% were active in any assay of this set; here they are far more common. Calls come from the whole dose curve; as a rule, active = well fitted curve in the direction sought with a large enough effect; inconclusive = small, poorly fitted or top-dose-only effect, or another doubt; inactive = no such curve, though single readings can be large; an effect the other way counts as inactive or inconclusive.

SMILES | KB-V1 cytotox | KB-3-1 cytotox | HT1080NT lethal | SW480 rerep | HT1080 IDH1KD tx | MCF10A rerep
Cc1cc(C(=O)N2CCN(c3ccccc3)CC2)c(C)o1 | u | n | n | n | u | n
CCCOc1ccc(Nc2cc(C)nc(C)n2)cc1 | n | n | x | x | x | x
Cc1noc(C)c1COc1ccc(CC(=O)NCc2ccccc2)cc1 | u | u | u | u | 1.16µM | 5.8µM
Cc1nn(CCC(=O)N2CCN(c3ccccc3)CC2)c(C)c1S(=O)(=O)N1CCCC1 | n | n | x | x | x | x
CCn1c(CNC(=O)c2ccc(OC)cc2)nnc1SCC(=O)Nc1cccc(C)c1 | u | n | x | x | x | x
Cc1cccc(NC(=O)c2ccc(Cn3cc(C(F)(F)F)ccc3=O)cc2)c1 | 16µM | n | n | n | n | n
CCOc1cc(C(=S)N2CCOCC2)ccc1OS(=O)(=O)c1ccccc1 | 2.3µM | n | n | n | n | u
COc1cc(CN2c3ccc(Br)cc3C(=O)CS2(=O)=O)cc(OC)c1 | n | n | x | x | x | x
O=[N+]([O-])c1cccc2[nH]cnc12 | n | n | x | x | x | x
Cc1ccc(N2CC(C(=O)Nc3nc4ccc(S(C)(=O)=O)cc4s3)CC2=O)cc1 (centres undefined) | 6.51µM | u | n | n | n | n
COc1ccc(-c2cnc(C)o2)cc1S(=O)(=O)Nc1ccc(C)c(N(C)C)c1 | n | n | x | x | x | x
O=S1(=O)N=C(Oc2ccccc2F)c2ccccc21 | n | n | x | x | x | x
CC1CCN(S(=O)(=O)c2ccc3c(c2)N(CC(=O)NCc2ccccc2)C(=O)CO3)CC1 | u | n | x | x | x | x
COc1ccc(CNC(=O)N2CCN(c3cccc(Cl)c3)CC2)cc1OC | u | n | n | n | n | n
COc1cccc(-n2c(=O)c3c(C)c(C)sc3n(Cc3ccccc3C#N)c2=O)c1 | n | n | x | x | x | x
CCOC(=O)c1ccccc1NC(=O)c1ccc(Cl)c(S(=O)(=O)N2CCOCC2)c1 | 7.3µM | n | n | n | n | n
c1cc2c(cc1CN1CCN(C3CCCCCC3)CC1)OCO2 | n | n | n | n | n | n
CN(C)c1ccc(/C=C2\C(Cl)=Cc3ccccc32)cc1 | n | n | x | x | x | x
COCCCNC(=O)c1c(NC(=O)Cc2coc3cc(C)cc(C)c23)sc2c1CCCC2 | n | n | x | x | x | x
Cc1cccn2c(=O)c(C(=O)NC3CC(C)CC(C)(C)C3)c(O)nc12 (centres undefined) | 23.1µM | u | n | n | n | u
COc1ccc(C2c3c(-c4ccc(F)cc4)n[nH]c3C(=O)N2c2ccccc2)cc1OC (centres undefined) | n | u | x | x | x | x
CCCN1CCC(=NNc2ccc(S(=O)(=O)N3CCOCC3)cc2[N+](=O)[O-])CC1 | 7.31µM | 4.61µM | u | 7.31µM | 14.6µM | 7.31µM
CCNc1nc(NCc2ccccc2)nc(SCC(=O)Nc2ccccc2)n1 | 2.31µM | u | n | n | n | n
COc1ccc(CSC2=CS(=O)(=O)c3ccccc3N2)cc1 | 23.1µM | n | n | n | n | n
Cc1ccc2nc3c(cc(C(=O)NCCc4ccccc4)c(=N)n3CCN3CCOCC3)c(=O)n2c1 | u | n | n | 5.2µM | u | 18µM
SMILES | KB-V1 cytotox | KB-3-1 cytotox | HT1080NT lethal | SW480 rerep | HT1080 IDH1KD tx | MCF10A rerep
O=C(C[C@H]1C(=O)N(CCc2ccccc2)C[C@@H]1Cc1ccccc1)Nc1ccccc1 | 21µM! | u | n | n | n | n
COc1ccc(NC2=C(C(C)=O)C(c3ccccc3)C(C(C)=O)C(C)(O)C2)cc1 (centres undefined) | n | u | n | n | n | n
CC(C)OCCCN1CC(=O)N2C(c3cccc([N+](=O)[O-])c3)c3[nH]c4ccccc4c3C[C@H]2C1=O (some centres undefined) | n | u | n | n | n | n
CCCCn1c(Nc2ccccc2)nc2ccccc21 | n | n | n | n | n | n
COc1ccc(CN2C(=O)c3ccccc3C2OC)cc1 (centres undefined) | n | n | n | n | n | n
CCn1c(SCC(=O)C(C)(C)C)nnc1-c1ccccn1 | u | n | n | n | n | 23µM
COc1ccc(CCNC(=O)c2cc(-c3ccncc3)nc3c(Cl)cccc23)cc1OC | 23µM | n | n | n | n | n
O=S(=O)(NCc1ccccc1)c1ccc(S(=O)(=O)NCC2CCCO2)cc1 (centres undefined) | n | u | n | u | n | n
COc1ccc2c(c1)CCC1(C)CC(=O)C(Br)=C21 (centres undefined) | 6.5µM | u | n | x | n | x
CCCN1C(=O)S/C(=C\c2ccc(N3CCOCC3)o2)C1=O | u | u | u | 3.7µM | u | 16µM
CC(=O)N1N=C(c2cccc([N+](=O)[O-])c2)OC1c1ccc(Cl)cc1Cl (centres undefined) | 20.6µM | n | n | n | n | u
CCOCCCNC(=O)CN1C(=O)/C(=C/c2ccccc2)Sc2ccccc21 | 15µM | n | n | n | n | n
O=C(CSc1nnc(-c2ccc(F)cc2)o1)N1CCCc2ccccc21 | n | n | x | x | x | x
CCn1cc(S(=O)(=O)c2ccccc2)c(=O)c2cc(F)c(N3CCCCCC3)cc21 | n | n | x | x | x | x
Cc1ccc(NC(=S)N2CCN(CCN3C(=O)c4cccc5cccc(c45)C3=O)CC2)cc1 | 15µM | n | n | n | n | n
CC1(C)Cc2c(ccc3ccccc23)C2=C(C(=O)N3CCCC3)C(=O)C(=O)N21 | n | n | n | n | n | 21µM
COc1ccc(N2CCN(C(=O)CN3C(=O)CSc4c3c(C)nn4-c3ccccc3)CC2)cc1 | n | n | x | x | x | x
CC(=O)N1CCc2cc(S(=O)(=O)NC(Cc3ccccc3)C(=O)Nc3ccc(C)cc3C)ccc21 (centres undefined) | n | n | x | x | x | x
COc1cc(C2C3C(=O)N(c4ccc(F)cc4)C(=O)C3ON2c2ccccc2)ccc1O (centres undefined) | n | n | n | n | n | 14µM

Source: PubChem (National Center for Advancing Translational Sciences (NCATS))
